M1 ag = agonists of human M1 muscarinic receptor | activation, % at 3 µM | hit rate 0.33% among 360,000 | CHO-K1 hM1, Fluo-8 calcium fluorescence, agonist mode; 0% DMSO, 100% acetylcholine EC100 | P11229 | AID 588814;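 active = activation above the run's mean compound activation plus 3 SD, cut at about 16% in these data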;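 also: peak over basal fluorescence ratio within a 140 s kinetic read after compound addition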
Target sequence (P11229 whole entry, looked up): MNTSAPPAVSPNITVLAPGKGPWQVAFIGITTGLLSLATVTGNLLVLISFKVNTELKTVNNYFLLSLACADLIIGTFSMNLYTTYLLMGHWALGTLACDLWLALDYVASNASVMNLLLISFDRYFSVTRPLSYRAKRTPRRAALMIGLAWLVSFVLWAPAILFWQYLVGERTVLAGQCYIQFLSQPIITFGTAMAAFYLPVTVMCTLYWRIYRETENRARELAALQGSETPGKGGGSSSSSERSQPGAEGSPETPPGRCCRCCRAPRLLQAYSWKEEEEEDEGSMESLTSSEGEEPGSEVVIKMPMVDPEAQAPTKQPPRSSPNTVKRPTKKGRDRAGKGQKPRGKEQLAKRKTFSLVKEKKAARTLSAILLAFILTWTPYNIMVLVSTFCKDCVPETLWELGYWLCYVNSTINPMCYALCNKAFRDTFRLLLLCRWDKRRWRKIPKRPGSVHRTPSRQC
CHO-K1 Ca antag = counter-screen for M1 antagonists: effect in parental CHO-K1 cells. inhibition, % at 3 µM. hit rate 0.6% among 360,000. ATP-induced calcium, Fluo-8 fluorescence;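 active = inhibition above a per-plate cutoff, the plate's mean sample inhibition plus 3 SD, cut at about 24% in these data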;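 also: 0% = DMSO plus EC80 ATP and 100% = DMSO alone without ATP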
CHO-K1 Ca PAM = M1 PAM counterscreen hit in parental CHO-K1 cells; ATP EC20, Fluo-8 calcium fluorescence; 0% at ATP EC20, 100% at ATP max; activation, % at 3 µM; hit rate 0.02% among 360,000; AID 602247;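 active = activation above the run cutoff, the mean activation of all test compounds plus 3 SD, cut at about 40% in these data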;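 also: peak over basal fluorescence ratio in a 140 s read after ATP addition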
CHO-K1 Ca ag = M1 agonist counterscreen hit in parental CHO-K1 cells; hit rate 0.48% among 360,000; AID 602248; Fluo-8 calcium fluorescence; scaled to maximal ATP response, vehicle zero; activation, % at 3 µM; in the data active = activation above about 15%;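 also: untransfected CHO-K1 host cells lacking M1 receptor as counterscreen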
M1 PAM = potentiates human M1 receptor response to acetylcholine; P11229; hit rate 0.088% among 360,000; activation, % at 3 µM; CHO-K1 hM1, Fluo-8 calcium fluorescence, ACh EC20; 0% = ACh EC20, 100% = maximal ACh; in the data active = activation above about 19%, passing the limit was not always enough
CHRM1 antagonist = blocks human M1 muscarinic receptor. P11229. AID 588852. hit rate 1.3% among 360,000. CHO-K1 hM1, Fluo-8 calcium fluorescence, ACh EC80 antagonist. inhibition, % at 3 µM;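 active = percent inhibition above its own plate's cutoff, namely the mean of that plate's compound wells plus 3 SD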;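 also: peak over basal fluorescence ratio during 140 s after agonist addition; 0% = ACh EC80 plus DMSO and 100% = DMSO alone without agonist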
* = called active by the depositor. Compounds with a hit are over-represented: about 2.3% of the library has one in this group of screens.

Screening COc1cccc(CN(C)C(=O)c2cccc(S(=O)(=O)N3CCN(c4ccccc4)CC3)c2)c1OC returned M1 ag 1.4, CHO-K1 Ca antag -9.1, CHO-K1 Ca PAM -2.6, CHO-K1 Ca ag 11.6, M1 PAM -11.7 and CHRM1 antagonist 11.0.
O=C1CSC(c2ccc([N+](=O)[O-])cc2)N1CCN1CCCCC1 (centres undefined) was read as M1 ag 18.7*, CHO-K1 Ca antag -21.5, CHO-K1 Ca PAM 12.1, CHO-K1 Ca ag 0.8, M1 PAM 2.8 and CHRM1 antagonist -7.7.
For CCO[C@H]1OC(C(=O)N2CCOCC2)=C[C@@H](c2ccccc2)[C@@H]1CCCO the results were M1 ag -9.2, CHO-K1 Ca antag -13.6, CHO-K1 Ca PAM 14.8, CHO-K1 Ca ag 0.6, M1 PAM -21.9 and CHRM1 antagonist 66.9*.
`COc1ccc2ccccc2c1CNC(C)c1ccccc1` (centres undefined) gave M1 ag -1.0, CHO-K1 Ca antag 4.1, CHO-K1 Ca PAM -12.1, CHO-K1 Ca ag 0.9, M1 PAM 18.9 and CHRM1 antagonist -22.8.
For O=[N+]([O-])c1cccc(/C(=N/N=C/c2ccccc2Br)C23CN4CN(CN(C4)C2)C3)c1 the results were M1 ag -3.9, CHO-K1 Ca antag -15.7, CHO-K1 Ca PAM 16.3, CHO-K1 Ca ag 0.1, M1 PAM -9.6 and CHRM1 antagonist 43.2*.
For Cc1ccc(Cl)cc1N1CCN(C(=O)CSc2nnc3n2C(C)(C)Cc2ccccc2-3)CC1 the results were M1 ag 1.4, CHO-K1 Ca antag 15.2, CHO-K1 Ca PAM -5.4, CHO-K1 Ca ag 7.8, M1 PAM -15.3 and CHRM1 antagonist 49.5*.
C[N+]1(C)CCC(=C(c2ccccc2)c2ccccc2)CC1 was read as M1 ag -6.7, CHO-K1 Ca antag -5.6, CHO-K1 Ca PAM 15.4, CHO-K1 Ca ag 0.8, M1 PAM -24.9 and CHRM1 antagonist 97.7*.
`COc1ccc(OC)c(S(=O)(=O)N2CCC(C(=O)Nc3ccc(C)c(C)c3)CC2)c1` gave M1 ag 4.5, CHO-K1 Ca antag -4.9, CHO-K1 Ca PAM -7.5, CHO-K1 Ca ag 9.2, M1 PAM -11.6 and CHRM1 antagonist 36.4*.
For CCOc1ccc(NC(=O)C2CCCN2S(=O)(=O)c2ccc3c(c2)C(C)(C)C(=O)N3C)cc1 (centres undefined) the results were M1 ag -3.2, CHO-K1 Ca antag -13.0, CHO-K1 Ca PAM 22.2, CHO-K1 Ca ag 0.5, M1 PAM 9.3 and CHRM1 antagonist -18.2.
Cc1ccc(N2CC(C(=O)N3CCC(C(=O)NC(C)(C)C)CC3)CC2=O)cc1 (centres undefined) was read as M1 ag -4.4, CHO-K1 Ca antag -5.8, CHO-K1 Ca PAM 1.1, CHO-K1 Ca ag 0.6, M1 PAM 12.3 and CHRM1 antagonist -14.8.
For CN1/C(=C\C(=O)CSc2ncn[nH]2)C(C)(C)c2ccccc21 the results were M1 ag -0.8, CHO-K1 Ca antag 25.9*, CHO-K1 Ca PAM -11.4, CHO-K1 Ca ag 4.0, M1 PAM -9.0 and CHRM1 antagonist 20.0.
`c1ccc(C(Cc2nc(-c3ccncc3)no2)c2ccccc2)cc1` gave M1 ag -3.0, CHO-K1 Ca antag 15.2, CHO-K1 Ca PAM -1.9, CHO-K1 Ca ag 4.8, M1 PAM -15.9 and CHRM1 antagonist 24.2*.
CC(NC(=S)Nc1cccc(C(F)(F)F)c1)C(C)(C)C (centres undefined) was read as M1 ag -2.0, CHO-K1 Ca antag 13.7, CHO-K1 Ca PAM -2.1, CHO-K1 Ca ag 13.3, M1 PAM -16.8 and CHRM1 antagonist 45.5*.
Screening Cc1cc(OCc2cc(C(=O)N3CCN(C)C(=O)[C@@H]3C)no2)cc(C)c1Cl returned M1 ag 5.4, CHO-K1 Ca antag 10.1, CHO-K1 Ca PAM -9.8, CHO-K1 Ca ag 14.9, M1 PAM -13.1 and CHRM1 antagonist 38.5*.
Cc1ccc(CN2CCN(/N=C\C=C\c3ccccc3)CC2)cc1 was read as M1 ag -9.1, CHO-K1 Ca antag 1.6, CHO-K1 Ca PAM 1.5, CHO-K1 Ca ag 0.3, M1 PAM 1.7 and CHRM1 antagonist -6.1.
COc1cccc(OC)c1C(=O)Nc1ccc(N2CCCC2)cc1 was read as M1 ag -7.3, CHO-K1 Ca antag -2.1, CHO-K1 Ca PAM -18.2, CHO-K1 Ca ag 0.3, M1 PAM -18.6 and CHRM1 antagonist 30.5*.
`CCN1CCN(CCCNC(=O)c2ccc3c(c2)NC(=O)c2ccccc2S3)CC1` gave M1 ag -13.9, CHO-K1 Ca antag -8.1, CHO-K1 Ca PAM 13.8, CHO-K1 Ca ag 0.7, M1 PAM -19.0 and CHRM1 antagonist 15.1.
Cn1c(NCc2ccccc2O)nc2ccccc21 was read as M1 ag -4.9, CHO-K1 Ca antag 5.9, CHO-K1 Ca PAM 3.6, CHO-K1 Ca ag 0.1, M1 PAM 1.0 and CHRM1 antagonist -1.8.
Screening Cc1ccc(S(=O)(=O)N2CCC(C(=O)OC3CCOC3=O)CC2)cc1C (centres undefined) returned M1 ag -4.4, CHO-K1 Ca antag 11.4, CHO-K1 Ca PAM 2.0, CHO-K1 Ca ag 2.6, M1 PAM 3.0 and CHRM1 antagonist 0.7.
Screening COc1ccccc1NC(=O)CN(c1ccccc1)S(=O)(=O)c1ccccc1 returned M1 ag -1.1, CHO-K1 Ca antag -8.7, CHO-K1 Ca PAM 10.9, CHO-K1 Ca ag 0.8, M1 PAM 4.7 and CHRM1 antagonist -1.7.
`COc1ccc(C(=O)NCCc2nnc3ccc(SCC(=O)N4CCCC4)nn23)cc1` gave M1 ag -4.0, CHO-K1 Ca antag -10.4, CHO-K1 Ca PAM -10.8, CHO-K1 Ca ag 0.5, M1 PAM 2.1 and CHRM1 antagonist -4.7.
CN(Cc1ccccc1)S(=O)(=O)c1ccc(Cl)c(C(=O)O)c1 was read as M1 ag -2.0, CHO-K1 Ca antag -7.6, CHO-K1 Ca PAM 16.6, CHO-K1 Ca ag 1.1, M1 PAM 5.2 and CHRM1 antagonist -5.1.
For COc1ccc(/C=C/C(=O)NC(=S)NCC2CCCO2)cc1 (centres undefined) the results were M1 ag -6.3, CHO-K1 Ca antag 2.1, CHO-K1 Ca PAM 6.3, CHO-K1 Ca ag 4.4, M1 PAM -1.4 and CHRM1 antagonist 6.2.
`COc1cc([N+](=O)[O-])ccc1NC(=O)NCC1CCN(Cc2ccc(Cl)cc2)CC1` gave M1 ag -6.7, CHO-K1 Ca antag -13.7, CHO-K1 Ca PAM 18.6, CHO-K1 Ca ag 16.7*, M1 PAM -13.5 and CHRM1 antagonist 13.3.
Screening Cc1cc(O)c(C=Nc2cccc(Cl)c2)c(=O)o1 returned M1 ag -2.5, CHO-K1 Ca antag 6.6, CHO-K1 Ca PAM 16.6, CHO-K1 Ca ag 1.7, M1 PAM 4.5 and CHRM1 antagonist -2.1.
O=C(NCCCN1CCOCC1)C(=O)N/N=C/c1c2ccccc2cc2ccccc12 was read as M1 ag -10.7, CHO-K1 Ca antag -1.4, CHO-K1 Ca PAM 3.4, CHO-K1 Ca ag 0.2, M1 PAM -23.9 and CHRM1 antagonist 65.2*.

From PubChem
